This is a sample that favours compounds with a hit; in the whole collection about 7.9% have one here.
HT1080-NT tox: qHTS for induction of synthetic lethality in tumor cells producing 2HG: qHTS for the HT-1080-NT fibrosarcoma cell line. HT-1080-NT fibrosarcoma viability, CellTiter-Glo ATP luminescence, 48 h. AID 686970, 2013. 360,000 tested, 1.6% active. Potency, µM (series often up to 46.1 µM), inactives show at the highest dose activity, negative = less viability, actives largely listed as cytotoxic;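 further: NT is the 2HG producing partner of a matched IDH1 knockdown line; 0% = DMSO-treated cells and -100% = media-only wells without cells; nearly all actives have a fitted effect of over 55% in size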
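HT-1080-NT fibrosarcoma cells (2HG-overproducing), 750 cells/well in RPMI with 5% FBS, dosed after 2 h and incubated 48 h at 37C. CellTiter-Glo luminescence normalized to DMSO and no-cell wells; concentration-response curves fitted and classed.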
MCF10A rerep: A quantitative high throughput screen for small molecules that induce DNA re-replication in MCF 10a normal breast cells; Potency, µM (highest dose often 46.1 µM), without a hit: top-dose activity, positive = re-replication, most hits filed as activators; MCF 10A DNA re-replication, Hoechst nuclear intensity, 48 h; AID 624296, 2012; 350,000 tested, 2.9% active; further: % of control where 0% means no effect; nearly all actives have a fitted effect of over 50% in size
KB-3-1 cytotox: qHTS assay for MDR1-selective chemotherapeutics: Primary screen using the parental adenocarcinoma cell KB-3-1; AID 1347075, 2019; 400,000 tested, 1.4% active; Potency, µM (series often up to 46.1 µM), actives largely listed as cytotoxic; KB-3-1 viability, CellTiter-Glo ATP luminescence, 72 h; further: on the % scale 0 is the no-effect control and ±100 the full control effect; nearly all actives have a fitted effect of over 60% in size
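Parental KB-3-1 viability, qHTS format: 72 h compound exposure, 37 °C; CellTiter-Glo; media-only wells and DMSO plates as controls; concentration-effect fits on corrected data.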
SW480 rerep: A quantitative high throughput screen for small molecules that induce DNA re-replication in SW480 colon adenocarcinoma cells; SW480 DNA re-replication, Hoechst DNA content imaging, 48 h; Potency, µM (highest dose often 46.1 µM), for the others: top-dose re-replication activation, actives largely listed as activators; 340,000 tested, 1.8% active; AID 624297, 2012; further: % of control where 0% means no effect; nearly all actives have a fitted effect of over 55% in size
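SW480 cells exposed to compounds for 48 hr at 37 C, 5% CO2, then Hoechst-stained 40 min. Nuclear DNA content imaged by fluorescence scanning (405 nm excitation, 500-530 nm emission); re-replication scored as increased high-intensity nuclei.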
KB-V1 cytotox: qHTS assay for MDR1-selective chemotherapeutics: Primary screen using the drug-selected MDR subline cells KB-V1; 400,000 tested, 3.4% active; Potency, µM (doses to about 46.1 µM), actives largely listed as cytotoxic; KB-V1 MDR cells viability, CellTiter-Glo, 72 h; further: on the % scale 0 is the no-effect control and ±100 the full control effect; nearly all actives have a fitted effect of over 60% in size
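qHTS viability screen in drug-selected KB-V1 MDR cells: 72 h compound treatment at 37 degrees C, ATP luminescence end point.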
HT1080 IDH1KD tx: qHTS for induction of synthetic lethality in tumor cells producing 2HG: qHTS for the HT-1080-IDH1KD cell line; HT-1080 IDH1 knockdown viability, ATP luminescence, 48 h; Potency, µM (doses to about 46.1 µM), inactives show top-dose activity, negative = toxicity, actives largely listed as cytotoxic; 360,000 tested, 2% active; AID 686971, 2013;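 further: 0% = DMSO wells and -100% = cell-free medium wells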
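Using the IDH1-knockdown HT-1080 line run in the same batch and compound series as the NT line, viability after 48 h at 37 °C was determined by CellTiter-Glo luminescence and expressed as % activity.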
Active calls of the source: *; i = inactive; ? = inconclusive; . = not tested or not shown; ! = not active in a repeat. The call rests on the fitted dose curve; in most records, active means well fitted curve in the direction sought with a large enough effect; inconclusive means small, poorly fitted or top-dose-only effect, or another doubt; inactive means no such curve, though single readings can be large; an effect the other way counts as inactive or inconclusive. Potency means the concentration at half of the fitted maximal effect.

SMILES | HT1080-NT tox | MCF10A rerep | KB-3-1 cytotox | SW480 rerep | KB-V1 cytotox | HT1080 IDH1KD tx
Cc1ccc(-n2nc3ccc(NC(=O)C(C)C)cc3n2)cc1 | -3.7% | 4.1% | ? | 9.1% | i | -0.9%
CC[C@]12c3[nH]c4ccc(Cl)cc4c3CCN1C(=O)[C@@H](CC(=O)NCC13CC4CC(CC(C4)C1)C3)C[C@@H]2C(=O)N1CCN(C(=O)c2ccco2)CC1 | ? | 20.6µM* | ? | ? | ? | 18.4µM*
CCn1nnc2cc(C(=O)Nc3ccc(OC)cc3)ccc21 | . | . | i | . | i | .
CC1(C(=O)NCc2ccco2)Cc2c(-c3ccc(C(N)=O)cc3)ccnc2O1 (stereo not given) | 3.26µM* | . | 18.4µM* | . | i | 2.91µM*
CCOc1cc(/C=C/c2ccc3cccc([N+](=O)[O-])c3n2)ccc1O | -25.2% | ? | 11.6µM* | . | 20.6µM* | -24.7%
O=C(NCc1nc(-c2ccc(C(F)(F)F)cc2)no1)Nc1ccc(OC(F)(F)F)cc1 | 25.9µM* | ? | ? | ? | ? | ?
COc1cc2c(NC3CCN(C(C)C)CC3)nc(N3CCCN(C)CC3)nc2cc1OCCOCCN(C)C | . | . | ? | . | i | .
CCN(Cc1cc(=O)oc2cc(C)ccc12)c1ccccc1 | ? | 11.7% | i | -15.1% | i | -23.2%
COCCCNC(=O)c1cccc(NC(=O)c2ccccc2)c1 | -0.1% | ? | i | -15.9% | ? | ?
O=C(NC1CCCCCC1)c1cccnc1Sc1ccccc1 | -0.3% | ? | i | -1.5% | 23.1µM* | 0.4%
COc1cc(-c2nc3ccccc3nc2-c2ccc(O)c(OC)c2)ccc1O | -1.7% | 0.8% | i | -6.7% | i | -19.6%
Cc1ccc(CNc2ncnc3onc(C)c23)cc1 | . | . | i | . | i | .
CCOc1ccc(N(CC(=O)Nc2ccc(OC)cc2)S(=O)(=O)c2ccc(Cl)cc2)cc1 | . | . | i | . | i | .
COc1ccccc1-c1nnc2sc(COc3ccc(Cl)cc3Cl)nn12 | -7.0% | ? | ? | 5.2% | 18.4µM* | -2.5%
Cc1cccn2c(=O)c3cc(S(=O)(=O)c4ccc(Br)cc4)c(=N)n(C4CCCCC4)c3nc12 | -3.6% | 12.3% | i | ? | i | -1.6%
COc1ccc(N=C2NN=C(c3c(C)[nH]c4ccccc34)CS2)cc1 | ? | 18.4µM* | ? | ? | i | ?
c1ccc(CNCCCNCCCCNCCCNCc2ccccc2)cc1 | ? | 6.51µM* | ? | ? | ? | 5.17µM*
O=C(CN(c1cccc([N+](=O)[O-])c1)S(=O)(=O)c1ccccc1)NCc1ccccc1 | -1.2% | 14.0% | i | -2.4% | 5.8µM* | 1.2%
Cc1ccc(Cl)cc1N(C)C(=O)Cn1ncc2c([nH]c3ccccc32)c1=O | 18.9% | ? | i | 20.6µM* | i | 9.4%
N#CCCN(CCC#N)S(=O)(=O)c1ccc(C(=O)Nc2nc(-c3ccccc3)c(C(=O)c3ccccc3)s2)cc1 | 0.0% | ? | i | -14.0% | i | 5.8%
CCCCSc1nnc2c(n1)OC(c1ccc(Br)s1)Nc1ccccc1-2 (stereo not given) | . | . | i | . | i | .
CCOC(=O)c1cccc(NC(=O)C(CC(C)C)N2Cc3ccccc3C2=O)c1 (stereo not given) | . | . | i | . | ? | .
CCOC(=O)C1=C(C)NC(C)=C(C(=O)OCC)C1/C=C/c1ccccc1OC | -7.0% | ? | i | 23.1µM* | 20.6µM* | -5.6%
CC(=O)Nc1cc(-c2nn(C)c(=O)c3ccccc23)ccc1N1CCOCC1 | -1.3% | 1.0% | i | -6.6% | i | 11.8%
Cc1ccccc1N1CCN(c2ncnc3c2cnn3Cc2ccc(Cl)cc2)CC1 | -5.2% | 3.5% | 18.4µM* | 16.9% | ? | -12.1%
SMILES | HT1080-NT tox | MCF10A rerep | KB-3-1 cytotox | SW480 rerep | KB-V1 cytotox | HT1080 IDH1KD tx
COC(=O)c1sc(NC(=O)c2c(C)noc2C)nc1C | -0.5% | -32.2% | i | -8.4% | i | 3.0%
Cc1cc(Br)cn2c(Cc3ccccc3)c(-c3ccc(C#N)cc3)nc12 | -28.4% | . | i | . | i | -22.3%
CCOc1ccccc1C(=O)Nc1cccc(-c2nc3ccccc3s2)c1 | . | . | i | . | i | .
O=C(CN1C(=O)CCc2cc(Br)ccc21)Nc1ccc(OC(F)(F)F)cc1 | . | . | i | . | i | .
Cc1sc2ncn(CC(=O)N3CCN(c4ccc(Cl)cc4)CC3)c(=O)c2c1S(=O)(=O)N1CCN(c2ncccn2)CC1 | . | . | i | . | i | .
Cc1cc(Cl)ccc1OCC(=O)Nc1ccncc1 | ? | 16.4µM* | i | -21.8% | ? | -10.5%
Cc1c(N/C(=N/S(=O)(=O)c2ccccc2)c2ccc(Cl)cc2)c(=O)n(-c2ccccc2)n1C | 0.6% | -6.2% | i | -137.9% | 23.1µM* | 8.5%
COc1ccc(S(=O)(=O)N2CCCc3ccccc32)cc1[N+](=O)[O-] | 8.2µM* | 4.11µM* | 4.11µM* | 20.6µM* | ? | 8.2µM*
CCc1sc(C(=O)Nc2cccc(C(C)=O)c2)cc1C | 8.3% | -1.0% | i | -223.2% | 20.6µM* | 2.5%
Cc1cccc(/C=N/NC(=O)c2ccc(NC(=O)c3ccc(Cl)cc3)cc2)n1 | 18.4µM* | 7.1% | ? | -0.2% | i | 18.4µM*
OC(c1ccccc1)(c1nc(-c2cc3ccccc3o2)cs1)C(F)(F)F (stereo not given) | 16.4µM* | . | 23.1µM* | . | ? | ?
CN(Cc1ccccc1)C(=O)CC(c1ccccc1)c1cc(Cl)ccc1O (stereo not given) | ? | ? | ? | ? | 13µM* | ?
CC/C(=N/NS(=O)(=O)c1ccc(Cl)cc1)c1ccc(O)cc1 | 15.1% | 0.0% | i | . | i | 6.0%
Cc1ccc(-n2nc(C(=O)NCc3ccc(F)cc3Cl)c3c4ccccc4n(C)c3c2=O)cc1 | . | . | i | . | i | .

Screening data: PubChem, National Center for Advancing Translational Sciences (NCATS)
